# Source: PubChem BioAssay AID1224852 (National Center for Advancing Translational Sciences (NCATS), 2016)
# Results filed as inconclusive are left out. Activity calls are given as the source filed them. The call rests on the fitted dose curve; in most records, active means well fitted curve in the direction sought with a large enough effect (not every such curve was filed as active); inconclusive means small, poorly fitted or top-dose-only effect, or effect the other way, or another doubt; inactive means no such curve, though single readings can be large or run the other way.
# Experiment: Cell viability assay for measurement of the protective activity of small molecules against cell death caused by Zika virus infection in human neural progenitor cells (hNPCs)
# Details: hNPC ZIKV-induced death protection, ATP luminescence, 72 h; series mostly up to 46.1 µM
# Procedure, shortened: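 Human neural progenitor cells pretreated 1 h with compounds, then infected with Zika virus at 2 FFU/cell for 72 h at 37 C. Viability read as ATP-content luminescence; values are percent inhibition of the virus-induced viability loss.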
row,SMILES,outcome
1,O=C1NC(=O)C(=Cc2ccc(-c3ccc(F)cc3)o2)S1,inactive
2,CC=CC[C@@H](C)C(=O)[C@H]1C(=O)N[C@@H](C(C)C)C(=O)N(C)CC(=O)N(C)[C@@H](CC(C)C)C(=O)N[C@@H](C(C)C)C(=O)N(C)[C@@H](CC(C)C)C(=O)N[C@@H](C)C(=O)N[C@H](C)C(=O)N(C)[C@@H](CC(C)C)C(=O)N(C)[C@@H](CC(C)C)C(=O)N(C)[C@@H](C(C)C)C(=O)N1C,inactive
3,C=CCCCCCCCCC(=O)O,inactive
4,Cc1ccc(O)c(N=Nc2ccccc2)n1,inactive
5,NC(N)=NN=C(/C=C/c1ccc([N+](=O)[O-])o1)/C=C/c1ccc([N+](=O)[O-])o1,inactive
6,O=S(=O)(O)CCSSCCS(=O)(=O)O,inactive
7,CN1CC(=O)N/C1=N/C(=O)Nc1cccc(Cl)c1,inactive
8,COc1cc2nc(-c3ccc(N4CCN(C)CC4)cc3)nc(NCCN3CCOCC3)c2cc1OC,inactive
9,CC(C)(C)COc1ccc(-n2cc(C(=O)O)cn2)cc1C#N,inactive
10,O=c1[nH]nc(Sc2ncc([N+](=O)[O-])s2)n1-c1ccc2c(c1)OCCO2,inactive
11,Nc1ccc(N=Nc2ccccc2)c(N)n1,inactive
12,Cc1nc(N)sc1-c1ccnc(Nc2ccc(N3CCOCC3)cc2)n1,inactive
13,CC(C(=O)O)c1ccc(C(=O)c2cccs2)cc1 (centres undefined),inactive
14,CC[C@@]1(O)C[C@H](O[C@H]2C[C@H](N(C)C)[C@H](O[C@H]3C[C@H](O)[C@H](O[C@H]4CCC(=O)[C@H](C)O4)[C@H](C)O3)[C@H](C)O2)c2c(cc3c(c2O)C(=O)c2c(O)cccc2C3=O)[C@@H]1C(=O)OC,inactive
